# Laboratory results published in paper PMC7862700, “An all-to-all approach to the identification of sequence-specific readers for epigenetic DNA modifications on cytosine”.
# Assays:
# Test in all cases: DAPPL (digital affinity profiling via proximity ligation, sequencing); 10 mM Tris-HCl pH 7.5, 50 mM NaCl, 1 mM DTT, 4% glycerol, room temperature, 30 min; GST-TFs on glutathione beads, 16-mer random dsDNA library, 0.1% formaldehyde crosslink after washing; high values mean tight binding
# [1] = target: T1, FEV (Homo sapiens, UniProt Q99581 1-238); details: protein: recombinant; tags: N-terminal GST; dsDNA, one strand shown
# T1 sequence: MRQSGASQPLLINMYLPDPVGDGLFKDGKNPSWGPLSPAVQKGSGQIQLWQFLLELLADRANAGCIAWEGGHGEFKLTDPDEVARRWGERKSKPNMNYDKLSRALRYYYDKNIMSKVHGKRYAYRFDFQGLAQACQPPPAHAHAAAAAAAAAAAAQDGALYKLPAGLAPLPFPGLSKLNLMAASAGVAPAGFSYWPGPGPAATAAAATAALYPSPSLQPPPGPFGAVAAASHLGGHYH
# Outline: (§1)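 Binding signal is each hexamer's read frequency for a factor divided by its frequency in the tag-only sample. The factors were GST-fused human transcription factors from yeast, captured on glutathione beads, DNA-barcoded and pooled with that sample. Pools were incubated with 200 nmole of a random double-stranded 16-mer DNA library in Tris/NaCl/DTT/glycerol buffer at room temperature for 30 min, then washed, crosslinked with 0.1% formaldehyde, proximity-ligated with BsaI/T4 ligase (1 h, 37 °C), PCR-amplified and sequenced on an Illumina NextSeq500.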
# [2] = target: ETV5 (Homo sapiens, UniProt P41161 1-510); details: protein: recombinant; tags: N-terminal GST; dsDNA, one strand shown
# Outline: as §1
# [3] = target: HSF1 (Homo sapiens, UniProt Q00613 1-529); details: protein: recombinant; tags: N-terminal GST; chain copies: 3; dsDNA, one strand shown
# Outline: as §1
# [4] = target: T2, SPIC (Homo sapiens, UniProt Q8N5J4 1-248); details: protein: recombinant; tags: N-terminal GST; dsDNA, one strand shown
# T2 sequence: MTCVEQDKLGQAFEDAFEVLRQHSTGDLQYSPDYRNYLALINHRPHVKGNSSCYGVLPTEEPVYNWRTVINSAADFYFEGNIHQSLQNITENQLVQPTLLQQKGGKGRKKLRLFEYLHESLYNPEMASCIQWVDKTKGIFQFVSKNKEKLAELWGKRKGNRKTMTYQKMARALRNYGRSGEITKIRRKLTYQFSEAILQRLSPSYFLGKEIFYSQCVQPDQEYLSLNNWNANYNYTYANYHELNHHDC
# Outline: as §1
# [5] = target: ELF4 (Homo sapiens, UniProt Q99607 1-663); details: protein: recombinant; tags: N-terminal GST; dsDNA, one strand shown
# Outline: as §1
# [6] = target: T3, ELK4 (Homo sapiens, UniProt P28324-2 1-405); details: protein: recombinant; tags: N-terminal GST; dsDNA, one strand shown
# T3 sequence: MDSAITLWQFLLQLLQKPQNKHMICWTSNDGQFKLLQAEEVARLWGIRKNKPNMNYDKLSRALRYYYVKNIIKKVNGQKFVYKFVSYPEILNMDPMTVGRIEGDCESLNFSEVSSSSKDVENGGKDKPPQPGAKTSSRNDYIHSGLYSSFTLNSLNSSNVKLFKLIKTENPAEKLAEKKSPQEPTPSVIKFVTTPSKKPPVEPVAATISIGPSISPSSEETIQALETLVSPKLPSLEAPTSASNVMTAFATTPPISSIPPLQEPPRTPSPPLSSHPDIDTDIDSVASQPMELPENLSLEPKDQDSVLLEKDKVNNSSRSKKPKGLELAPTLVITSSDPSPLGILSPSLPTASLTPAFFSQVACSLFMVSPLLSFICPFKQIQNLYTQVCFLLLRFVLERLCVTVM
# Outline: as §1
# [7] = target: T4, ETV2 (Homo sapiens, UniProt O00321 1-342); details: protein: recombinant; tags: N-terminal GST; dsDNA, one strand shown
# T4 sequence: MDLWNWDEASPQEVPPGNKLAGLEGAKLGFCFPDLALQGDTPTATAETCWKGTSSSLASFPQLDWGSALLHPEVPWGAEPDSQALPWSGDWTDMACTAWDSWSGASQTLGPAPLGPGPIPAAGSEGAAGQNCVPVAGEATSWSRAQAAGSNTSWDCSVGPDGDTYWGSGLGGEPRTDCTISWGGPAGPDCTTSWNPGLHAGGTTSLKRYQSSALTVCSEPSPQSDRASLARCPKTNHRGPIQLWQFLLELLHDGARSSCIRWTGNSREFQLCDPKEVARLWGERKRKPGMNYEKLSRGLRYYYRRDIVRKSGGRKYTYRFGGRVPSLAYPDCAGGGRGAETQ
# Outline: as §1
# [8] = target: T5, ELF3 (Homo sapiens, UniProt P78545 1-371); details: protein: recombinant; tags: N-terminal GST; dsDNA, one strand shown
# T5 sequence: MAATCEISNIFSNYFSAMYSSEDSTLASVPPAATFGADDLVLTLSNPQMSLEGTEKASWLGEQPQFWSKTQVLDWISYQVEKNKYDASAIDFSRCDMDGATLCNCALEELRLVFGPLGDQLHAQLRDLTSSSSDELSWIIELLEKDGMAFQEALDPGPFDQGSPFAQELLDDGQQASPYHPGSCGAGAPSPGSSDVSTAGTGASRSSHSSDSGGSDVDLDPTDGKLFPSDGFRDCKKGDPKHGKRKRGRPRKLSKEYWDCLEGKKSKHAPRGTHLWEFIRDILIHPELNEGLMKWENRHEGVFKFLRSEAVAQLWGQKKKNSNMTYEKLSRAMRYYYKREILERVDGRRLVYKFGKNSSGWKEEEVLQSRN
# Outline: as §1
# [9] = target: CRX (Homo sapiens, UniProt O43186 1-299); details: protein: recombinant; tags: N-terminal GST; dsDNA, one strand shown
# Outline: as §1
# [10] = target: ETV1 (Homo sapiens, UniProt P50549 1-477); details: protein: recombinant; tags: N-terminal GST; dsDNA, one strand shown
# Outline: as §1
# [11] = target: T6, ERF (Homo sapiens, UniProt P50548 1-548); details: protein: recombinant; tags: N-terminal GST; dsDNA, one strand shown
# T6 sequence: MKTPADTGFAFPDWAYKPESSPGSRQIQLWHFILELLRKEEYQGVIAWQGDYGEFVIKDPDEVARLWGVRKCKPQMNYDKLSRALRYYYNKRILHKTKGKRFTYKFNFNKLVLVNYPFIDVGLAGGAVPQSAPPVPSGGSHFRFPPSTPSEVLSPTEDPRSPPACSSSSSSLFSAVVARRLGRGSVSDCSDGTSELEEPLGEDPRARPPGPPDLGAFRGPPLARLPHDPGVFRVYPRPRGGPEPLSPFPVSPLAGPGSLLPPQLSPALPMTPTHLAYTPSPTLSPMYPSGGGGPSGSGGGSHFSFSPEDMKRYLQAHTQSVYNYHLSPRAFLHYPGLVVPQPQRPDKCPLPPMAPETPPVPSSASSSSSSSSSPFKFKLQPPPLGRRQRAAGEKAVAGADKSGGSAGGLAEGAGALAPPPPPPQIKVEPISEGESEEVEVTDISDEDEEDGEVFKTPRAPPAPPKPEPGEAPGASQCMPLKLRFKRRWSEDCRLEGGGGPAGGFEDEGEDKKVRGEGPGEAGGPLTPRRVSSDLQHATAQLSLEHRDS
# Outline: as §1
# [12] = target: T7, ETV3L (Homo sapiens, UniProt Q6ZN32 1-361); details: protein: recombinant; tags: N-terminal GST; dsDNA, one strand shown
# T7 sequence: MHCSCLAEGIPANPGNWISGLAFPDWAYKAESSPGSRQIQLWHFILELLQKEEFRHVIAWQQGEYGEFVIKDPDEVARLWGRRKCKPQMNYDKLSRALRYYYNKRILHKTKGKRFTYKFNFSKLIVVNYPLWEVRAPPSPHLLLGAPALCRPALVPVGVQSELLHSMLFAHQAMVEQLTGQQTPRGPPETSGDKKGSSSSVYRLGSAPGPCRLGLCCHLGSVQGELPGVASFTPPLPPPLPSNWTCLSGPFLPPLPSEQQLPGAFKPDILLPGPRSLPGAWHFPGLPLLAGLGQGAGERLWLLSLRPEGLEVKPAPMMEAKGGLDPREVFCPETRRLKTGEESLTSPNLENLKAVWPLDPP
# Outline: as §1
# [13] = target: T8, ETS2 (Homo sapiens, UniProt P15036 1-469); details: protein: recombinant; tags: N-terminal GST; dsDNA, one strand shown
# T8 sequence: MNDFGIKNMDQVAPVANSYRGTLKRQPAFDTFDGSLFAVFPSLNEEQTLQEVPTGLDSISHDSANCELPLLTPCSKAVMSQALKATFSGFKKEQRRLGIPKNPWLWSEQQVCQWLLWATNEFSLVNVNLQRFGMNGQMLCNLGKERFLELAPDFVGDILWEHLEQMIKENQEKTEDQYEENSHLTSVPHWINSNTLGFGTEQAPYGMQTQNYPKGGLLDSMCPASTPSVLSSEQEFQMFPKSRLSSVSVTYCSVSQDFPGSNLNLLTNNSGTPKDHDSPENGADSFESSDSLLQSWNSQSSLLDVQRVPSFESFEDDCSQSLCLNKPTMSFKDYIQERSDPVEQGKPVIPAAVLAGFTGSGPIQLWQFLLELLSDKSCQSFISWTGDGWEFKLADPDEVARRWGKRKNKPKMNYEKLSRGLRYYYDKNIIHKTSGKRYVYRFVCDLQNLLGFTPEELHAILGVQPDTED
# Outline: as §1
# [14] = target: T9, SPDEF (Homo sapiens, UniProt O95238 1-335); details: protein: recombinant; tags: N-terminal GST; dsDNA, one strand shown
# T9 sequence: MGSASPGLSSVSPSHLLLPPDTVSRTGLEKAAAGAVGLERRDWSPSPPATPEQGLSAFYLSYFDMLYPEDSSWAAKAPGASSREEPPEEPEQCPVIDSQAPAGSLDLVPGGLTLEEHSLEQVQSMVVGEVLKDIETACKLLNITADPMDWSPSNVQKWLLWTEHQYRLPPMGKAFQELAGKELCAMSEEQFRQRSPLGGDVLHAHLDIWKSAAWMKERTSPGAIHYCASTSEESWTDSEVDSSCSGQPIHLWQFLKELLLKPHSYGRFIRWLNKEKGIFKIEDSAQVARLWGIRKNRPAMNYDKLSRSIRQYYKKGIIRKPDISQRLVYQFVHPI
# Outline: as §1
# [15] = target: T10, ETV7 (Homo sapiens, UniProt Q9Y603 1-341); details: protein: recombinant; tags: N-terminal GST; dsDNA, one strand shown
# T10 sequence: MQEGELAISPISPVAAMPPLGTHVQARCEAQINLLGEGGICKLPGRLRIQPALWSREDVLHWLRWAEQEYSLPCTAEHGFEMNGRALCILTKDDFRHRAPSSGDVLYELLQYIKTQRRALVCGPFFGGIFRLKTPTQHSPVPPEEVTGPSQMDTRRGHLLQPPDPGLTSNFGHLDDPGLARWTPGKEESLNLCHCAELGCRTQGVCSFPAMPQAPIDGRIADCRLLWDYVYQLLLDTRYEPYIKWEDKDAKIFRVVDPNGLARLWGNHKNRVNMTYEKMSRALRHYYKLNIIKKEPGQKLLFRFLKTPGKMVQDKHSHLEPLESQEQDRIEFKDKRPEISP
# Outline: as §1
# [16] = target: T11, ELF5 (Homo sapiens, UniProt Q9UKW6-2 1-255); details: protein: recombinant; tags: N-terminal GST; dsDNA, one strand shown
# T11 sequence: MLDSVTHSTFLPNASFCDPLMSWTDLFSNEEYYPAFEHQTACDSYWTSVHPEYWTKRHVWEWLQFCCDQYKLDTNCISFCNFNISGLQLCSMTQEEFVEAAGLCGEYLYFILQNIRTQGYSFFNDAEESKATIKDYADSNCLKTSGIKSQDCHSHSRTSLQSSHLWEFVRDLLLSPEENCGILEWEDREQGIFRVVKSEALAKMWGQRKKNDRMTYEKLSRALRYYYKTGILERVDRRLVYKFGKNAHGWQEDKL
# Outline: as §1
# [17] = target: T12, ETV3 (Homo sapiens, UniProt P41162-2 1-143); details: protein: recombinant; tags: N-terminal GST; dsDNA, one strand shown
# T12 sequence: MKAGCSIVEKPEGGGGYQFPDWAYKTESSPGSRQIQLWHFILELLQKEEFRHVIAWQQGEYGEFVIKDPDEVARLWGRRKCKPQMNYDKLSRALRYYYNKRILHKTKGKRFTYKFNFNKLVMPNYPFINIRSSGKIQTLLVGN
# Outline: as §1
# [18] = target: ETV6 (Homo sapiens, UniProt P41212 1-452); details: protein: recombinant; tags: N-terminal GST; dsDNA, one strand shown
# Outline: as §1
# Chain of ETV1 (P50549 whole entry): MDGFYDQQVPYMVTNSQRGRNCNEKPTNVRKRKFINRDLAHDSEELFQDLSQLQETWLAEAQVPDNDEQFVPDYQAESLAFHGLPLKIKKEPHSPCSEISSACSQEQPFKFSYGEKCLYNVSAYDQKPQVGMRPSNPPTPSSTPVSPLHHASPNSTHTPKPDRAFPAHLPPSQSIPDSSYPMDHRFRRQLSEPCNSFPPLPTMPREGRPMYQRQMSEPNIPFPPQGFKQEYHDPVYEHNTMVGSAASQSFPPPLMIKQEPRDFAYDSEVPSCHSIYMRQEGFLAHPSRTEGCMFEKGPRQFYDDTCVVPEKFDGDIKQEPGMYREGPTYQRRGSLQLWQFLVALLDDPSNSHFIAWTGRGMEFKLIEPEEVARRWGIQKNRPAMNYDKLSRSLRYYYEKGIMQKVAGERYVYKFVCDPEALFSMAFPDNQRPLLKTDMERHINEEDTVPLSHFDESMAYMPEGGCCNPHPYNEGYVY
# Chain of HSF1 (Q00613 whole entry): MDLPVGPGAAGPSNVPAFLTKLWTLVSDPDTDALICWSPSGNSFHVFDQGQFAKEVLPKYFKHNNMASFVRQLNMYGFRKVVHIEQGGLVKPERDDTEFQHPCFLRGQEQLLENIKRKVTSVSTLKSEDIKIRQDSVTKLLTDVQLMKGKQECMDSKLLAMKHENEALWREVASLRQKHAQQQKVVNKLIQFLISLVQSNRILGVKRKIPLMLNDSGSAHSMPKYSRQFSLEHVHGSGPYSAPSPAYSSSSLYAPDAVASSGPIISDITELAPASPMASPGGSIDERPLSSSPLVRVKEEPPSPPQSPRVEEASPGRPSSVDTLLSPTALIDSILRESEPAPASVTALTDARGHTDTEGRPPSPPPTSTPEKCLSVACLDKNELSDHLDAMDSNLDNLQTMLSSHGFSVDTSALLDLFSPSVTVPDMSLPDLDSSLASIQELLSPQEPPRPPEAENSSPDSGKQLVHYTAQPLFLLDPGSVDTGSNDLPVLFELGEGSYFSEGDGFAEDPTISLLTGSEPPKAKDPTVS
# Chain of ETV6 (P41212 whole entry): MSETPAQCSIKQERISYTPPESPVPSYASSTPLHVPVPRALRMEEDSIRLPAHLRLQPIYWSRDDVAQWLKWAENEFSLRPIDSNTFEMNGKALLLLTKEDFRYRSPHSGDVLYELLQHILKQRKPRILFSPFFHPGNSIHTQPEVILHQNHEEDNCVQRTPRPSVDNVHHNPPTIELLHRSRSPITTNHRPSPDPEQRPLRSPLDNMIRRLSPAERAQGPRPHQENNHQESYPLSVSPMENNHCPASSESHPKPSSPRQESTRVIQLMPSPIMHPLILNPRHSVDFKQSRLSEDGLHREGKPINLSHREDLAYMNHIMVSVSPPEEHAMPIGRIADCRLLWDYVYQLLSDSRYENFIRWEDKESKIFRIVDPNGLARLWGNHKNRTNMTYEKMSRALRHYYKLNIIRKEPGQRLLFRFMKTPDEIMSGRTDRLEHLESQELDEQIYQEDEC
# Chain of ETV5 (P41161 whole entry): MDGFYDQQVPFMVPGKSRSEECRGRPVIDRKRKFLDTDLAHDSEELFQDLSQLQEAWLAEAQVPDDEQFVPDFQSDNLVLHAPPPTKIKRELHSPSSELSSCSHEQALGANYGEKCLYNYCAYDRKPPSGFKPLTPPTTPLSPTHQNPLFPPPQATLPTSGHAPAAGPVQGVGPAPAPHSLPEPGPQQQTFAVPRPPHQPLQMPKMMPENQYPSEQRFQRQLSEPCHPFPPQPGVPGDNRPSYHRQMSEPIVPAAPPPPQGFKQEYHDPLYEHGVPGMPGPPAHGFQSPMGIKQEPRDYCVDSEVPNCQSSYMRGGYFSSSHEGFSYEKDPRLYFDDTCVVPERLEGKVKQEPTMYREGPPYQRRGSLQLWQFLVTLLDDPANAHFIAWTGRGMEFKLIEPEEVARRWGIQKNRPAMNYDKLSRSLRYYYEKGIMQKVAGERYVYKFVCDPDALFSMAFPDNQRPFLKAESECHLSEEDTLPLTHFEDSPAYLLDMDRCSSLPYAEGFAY
# Chain of ELF4 (Q99607 whole entry): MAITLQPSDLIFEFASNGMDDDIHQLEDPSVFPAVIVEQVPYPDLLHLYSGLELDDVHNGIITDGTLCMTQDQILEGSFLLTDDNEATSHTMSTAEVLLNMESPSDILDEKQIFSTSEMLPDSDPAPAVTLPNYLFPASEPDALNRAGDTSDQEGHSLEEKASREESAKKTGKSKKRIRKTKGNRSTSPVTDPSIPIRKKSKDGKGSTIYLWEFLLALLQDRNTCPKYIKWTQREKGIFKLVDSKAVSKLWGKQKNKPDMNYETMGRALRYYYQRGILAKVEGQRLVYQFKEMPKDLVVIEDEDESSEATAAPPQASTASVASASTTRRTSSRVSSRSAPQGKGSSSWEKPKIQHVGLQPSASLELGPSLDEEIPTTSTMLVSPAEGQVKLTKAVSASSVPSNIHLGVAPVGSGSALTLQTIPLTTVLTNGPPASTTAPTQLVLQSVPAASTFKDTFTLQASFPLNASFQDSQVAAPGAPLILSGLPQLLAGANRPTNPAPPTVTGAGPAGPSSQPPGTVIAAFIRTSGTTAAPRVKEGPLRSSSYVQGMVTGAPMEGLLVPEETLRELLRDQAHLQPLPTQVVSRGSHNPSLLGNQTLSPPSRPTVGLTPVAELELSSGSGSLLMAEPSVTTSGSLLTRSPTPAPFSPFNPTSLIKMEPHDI
# Chain of CRX (O43186 whole entry): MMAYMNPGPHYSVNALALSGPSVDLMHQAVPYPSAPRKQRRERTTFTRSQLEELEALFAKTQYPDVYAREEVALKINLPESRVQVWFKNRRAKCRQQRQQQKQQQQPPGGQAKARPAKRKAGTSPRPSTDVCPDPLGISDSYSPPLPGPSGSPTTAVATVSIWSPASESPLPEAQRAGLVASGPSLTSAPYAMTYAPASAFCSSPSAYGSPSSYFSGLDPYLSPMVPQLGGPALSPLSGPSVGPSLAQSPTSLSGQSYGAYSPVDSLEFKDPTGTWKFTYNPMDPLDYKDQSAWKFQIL
sequence,measurement,setting,value
TGTTAT,binding signal,[1],"1.34 fold enrichment (6-mer frequency, TF over GST control)"
same,binding signal,[2],"1.34 fold enrichment (6-mer frequency, TF over GST control)"
same,binding signal,[3],"1.31 fold enrichment (6-mer frequency, TF over GST control)"
same,binding signal,[4],"1.45 fold enrichment (6-mer frequency, TF over GST control)"
same,binding signal,[5],"1.39 fold enrichment (6-mer frequency, TF over GST control)"
same,binding signal,[6],"1.35 fold enrichment (6-mer frequency, TF over GST control)"
same,binding signal,[7],"1.3 fold enrichment (6-mer frequency, TF over GST control)"
same,binding signal,[8],"1.35 fold enrichment (6-mer frequency, TF over GST control)"
same,binding signal,[9],"1.4 fold enrichment (6-mer frequency, TF over GST control)"
same,binding signal,[10],"1.42 fold enrichment (6-mer frequency, TF over GST control)"
same,binding signal,[11],"1.47 fold enrichment (6-mer frequency, TF over GST control)"
same,binding signal,[12],"1.49 fold enrichment (6-mer frequency, TF over GST control)"
same,binding signal,[13],"1.34 fold enrichment (6-mer frequency, TF over GST control)"
same,binding signal,[14],"1.41 fold enrichment (6-mer frequency, TF over GST control)"
same,binding signal,[15],"1.24 fold enrichment (6-mer frequency, TF over GST control)"
same,binding signal,[16],"1.36 fold enrichment (6-mer frequency, TF over GST control)"
same,binding signal,[17],"1.32 fold enrichment (6-mer frequency, TF over GST control)"
same,binding signal,[18],"1.39 fold enrichment (6-mer frequency, TF over GST control)"
